The supplement of paper PMC7411054
Structures can show the parent of a compound that is named as a salt.

Assays:
Test in all cases: lowest phenotypically active concentration; higher = less potent
Conditions in all cases: treatment time: 24 h
[1] = tested on: A549-TP53BP1-CLTA
In short: (§1)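 Fifteen gene-edited A549, HepG2 and WPMY1 reporter lines (BFP segmentation plus GFP and RFP/FusionRed markers) were treated at 0.3, 1, 3 or 9 µM for 24 h, four wells each, then imaged live. Live-cell features per well were normalised to DMSO control wells. Deviation required ≥3 of 4 wells beyond the 95th percentile of DMSO Euclidean distances, and reproducibility required median replicate Pearson correlation above the 95th percentile of non-replicates. Phenotypic activity needed both criteria.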

[2] = tested on: HepG2-CANX-COX4
In short: as §1

[3] = tested on: HepG2-GM130-SQSTM1
In short: as §1

[4] = tested on: HepG2-TP53BP1-CLTA
In short: as §1

[5] = tested on: HepG2-TUBA1B-RELA
In short: as §1

[6] = tested on: WPMY1-ACTB-RAB5A
In short: as §1

[7] = tested on: WPMY1-GM130-SQSTM1
In short: as §1

[8] = tested on: WPMY1-TP53BP1-CLTA
In short: as §1

[9] = tested on: WPMY1-TUBA1B-RELA
In short: as §1

COc1ccccc1OCCNCC(O)COc1cccc2[nH]c3ccccc3c12 (centres undefined) [Carvedilol]
lowest phenotypically active concentration [1]: 9 µM
lowest phenotypically active concentration [2]: 9 µM
lowest phenotypically active concentration [3]: 9 µM
lowest phenotypically active concentration [4]: 9 µM
lowest phenotypically active concentration [5]: 9 µM
lowest phenotypically active concentration [6]: 9 µM
lowest phenotypically active concentration [7]: 3 µM
lowest phenotypically active concentration [8]: 9 µM
lowest phenotypically active concentration [9]: 9 µM

CN1[C@@H]2CC[C@H]1C[C@@H](OC(c1ccccc1)c1ccccc1)C2 [benztropine]
lowest phenotypically active concentration [1]: 9 µM
lowest phenotypically active concentration [2]: 9 µM
lowest phenotypically active concentration [4]: 9 µM
lowest phenotypically active concentration [5]: 9 µM
lowest phenotypically active concentration [7]: 9 µM
lowest phenotypically active concentration [9]: 9 µM

CC/C(=C(\CC)c1ccc(O)c(CN(CC)CC)c1)c1ccc(O)c(CN(CC)CC)c1
lowest phenotypically active concentration [1]: 1 µM
lowest phenotypically active concentration [3]: 1 µM
lowest phenotypically active concentration [4]: ≤ 0.3 µM
lowest phenotypically active concentration [5]: 1 µM
lowest phenotypically active concentration [6]: 1 µM
lowest phenotypically active concentration [7]: 1 µM
lowest phenotypically active concentration [8]: 9 µM
lowest phenotypically active concentration [9]: 9 µM

CC(C)COCC(CN(Cc1ccccc1)c1ccccc1)N1CCCC1 (centres undefined) [bepridil]
lowest phenotypically active concentration [1]: 9 µM
lowest phenotypically active concentration [2]: 9 µM
lowest phenotypically active concentration [3]: 9 µM
lowest phenotypically active concentration [4]: 9 µM
lowest phenotypically active concentration [5]: 9 µM
lowest phenotypically active concentration [7]: 9 µM
lowest phenotypically active concentration [8]: 9 µM

COc1c(C=O)c(O)cc2c1C(=O)c1ccccc1C2=O [Damnacanthal]
lowest phenotypically active concentration [1]: 3 µM
lowest phenotypically active concentration [3]: 9 µM
lowest phenotypically active concentration [4]: 9 µM
lowest phenotypically active concentration [6]: 9 µM
lowest phenotypically active concentration [7]: 3 µM
lowest phenotypically active concentration [8]: 9 µM
lowest phenotypically active concentration [9]: 9 µM

NS(=O)(=O)c1nn2cc(-c3ccccc3)nc2s1
lowest phenotypically active concentration [1]: 9 µM
lowest phenotypically active concentration [2]: 9 µM
lowest phenotypically active concentration [3]: 9 µM
lowest phenotypically active concentration [5]: 9 µM
lowest phenotypically active concentration [6]: 9 µM
lowest phenotypically active concentration [7]: 9 µM
lowest phenotypically active concentration [8]: 9 µM
lowest phenotypically active concentration [9]: 9 µM

COc1ccc(CCNCc2ccc(OCc3ccc(Cl)nc3)c(OC)c2)cc1OC [SBE 13 hydrochloride]
lowest phenotypically active concentration [1]: 9 µM
lowest phenotypically active concentration [4]: 9 µM
lowest phenotypically active concentration [5]: 9 µM
lowest phenotypically active concentration [6]: 9 µM
lowest phenotypically active concentration [7]: 9 µM
lowest phenotypically active concentration [8]: 9 µM
lowest phenotypically active concentration [9]: 9 µM

CSc1ccc2c(c1)N(CCC1CCCCN1C)c1ccccc1S2 (centres undefined) [thioridazine]
lowest phenotypically active concentration [1]: 9 µM
lowest phenotypically active concentration [2]: 9 µM
lowest phenotypically active concentration [3]: 9 µM
lowest phenotypically active concentration [4]: 9 µM
lowest phenotypically active concentration [5]: 9 µM
lowest phenotypically active concentration [6]: 9 µM
lowest phenotypically active concentration [7]: 9 µM
lowest phenotypically active concentration [8]: 9 µM
lowest phenotypically active concentration [9]: 9 µM

Clc1ccccc1C(c1ccccc1)(c1ccccc1)n1ccnc1 [Clotrimazole]
lowest phenotypically active concentration [1]: 9 µM
lowest phenotypically active concentration [2]: 9 µM
lowest phenotypically active concentration [7]: 9 µM

C[C@]1(O)C[C@@H](c2nc(-c3ccc4ccc(-c5ccccc5)nc4c3)c3c(N)nccn32)C1 [linsitinib]
lowest phenotypically active concentration [1]: 9 µM
lowest phenotypically active concentration [2]: 9 µM
lowest phenotypically active concentration [3]: 9 µM
lowest phenotypically active concentration [4]: 9 µM
lowest phenotypically active concentration [5]: 9 µM
lowest phenotypically active concentration [6]: 9 µM
lowest phenotypically active concentration [7]: 9 µM
lowest phenotypically active concentration [8]: 9 µM

CNCCC(Oc1ccc(C(F)(F)F)cc1)c1ccccc1 (centres undefined) [fluoxetine]
lowest phenotypically active concentration [1]: 9 µM
lowest phenotypically active concentration [4]: 9 µM
lowest phenotypically active concentration [5]: 3 µM
lowest phenotypically active concentration [7]: 9 µM

COc1ccc(CNC(=O)Nc2ncc([N+](=O)[O-])s2)cc1
lowest phenotypically active concentration [1]: 9 µM
lowest phenotypically active concentration [7]: 9 µM
lowest phenotypically active concentration [8]: 9 µM

O=C(O)C[C@H](O)C[C@H](O)/C=C/c1c(C2CC2)nc2ccccc2c1-c1ccc(F)cc1 [Pitavastatin calcium]
lowest phenotypically active concentration [1]: 9 µM
lowest phenotypically active concentration [2]: 1 µM
lowest phenotypically active concentration [3]: 1 µM
lowest phenotypically active concentration [4]: 1 µM
lowest phenotypically active concentration [5]: 1 µM
lowest phenotypically active concentration [6]: ≤ 0.3 µM
lowest phenotypically active concentration [7]: ≤ 0.3 µM
lowest phenotypically active concentration [8]: 1 µM
lowest phenotypically active concentration [9]: 1 µM

Cc1noc(C)c1Cn1cc(C#N)c2cc(Oc3ccc(NC(=O)[C@@H]4CCCN4)cc3)ccc21
lowest phenotypically active concentration [1]: 9 µM
lowest phenotypically active concentration [3]: 9 µM
lowest phenotypically active concentration [4]: 9 µM
lowest phenotypically active concentration [5]: 9 µM
lowest phenotypically active concentration [6]: 9 µM
lowest phenotypically active concentration [7]: 9 µM
lowest phenotypically active concentration [8]: 9 µM
lowest phenotypically active concentration [9]: 9 µM

N#C/C(=C(/N)Sc1ccc(N)cc1)c1ccccc1C(F)(F)F
lowest phenotypically active concentration [1]: 1 µM
lowest phenotypically active concentration [2]: 3 µM
lowest phenotypically active concentration [3]: 9 µM
lowest phenotypically active concentration [4]: 3 µM
lowest phenotypically active concentration [5]: 9 µM
lowest phenotypically active concentration [8]: 9 µM

CCCNCC(O)COc1ccccc1C(=O)CCc1ccccc1 (centres undefined) [propafenone]
lowest phenotypically active concentration [1]: 9 µM
lowest phenotypically active concentration [5]: 9 µM
lowest phenotypically active concentration [6]: 9 µM
lowest phenotypically active concentration [7]: 3 µM
lowest phenotypically active concentration [8]: 3 µM

O=S(=O)(c1cccc2cnccc12)N1CCCNCC1 [fasudil]
lowest phenotypically active concentration [1]: 9 µM
lowest phenotypically active concentration [2]: 3 µM
lowest phenotypically active concentration [3]: 3 µM
lowest phenotypically active concentration [4]: 3 µM
lowest phenotypically active concentration [5]: 9 µM
lowest phenotypically active concentration [6]: 3 µM
lowest phenotypically active concentration [7]: 9 µM
lowest phenotypically active concentration [9]: 9 µM

NC(=O)c1cccc(-c2cc(Nc3ccc(OC(F)(F)F)cc3)ncn2)c1
lowest phenotypically active concentration [1]: 9 µM
lowest phenotypically active concentration [3]: 9 µM
lowest phenotypically active concentration [6]: 3 µM
lowest phenotypically active concentration [7]: 9 µM
lowest phenotypically active concentration [8]: 9 µM

COc1cc2ncnc(Nc3ccc(Cl)cc3F)c2cc1OC
lowest phenotypically active concentration [1]: 3 µM

Cn1cc(C2=C(c3ccc(Cl)cc3Cl)C(=O)NC2=O)c2ccccc21
lowest phenotypically active concentration [1]: ≤ 0.3 µM
lowest phenotypically active concentration [3]: 1 µM
lowest phenotypically active concentration [4]: ≤ 0.3 µM
lowest phenotypically active concentration [7]: ≤ 0.3 µM
lowest phenotypically active concentration [8]: ≤ 0.3 µM

Cc1ccc(NC(=O)c2cccc(N(C)C)c2)cc1NC(=O)c1ccc(O)cc1
lowest phenotypically active concentration [1]: 3 µM
lowest phenotypically active concentration [6]: 9 µM

COc1cc(OC)c2cc(-c3ccncc3)cnc2c1 [DMPQ dihydrochloride]
lowest phenotypically active concentration [1]: 9 µM
lowest phenotypically active concentration [2]: 9 µM
lowest phenotypically active concentration [8]: 9 µM

Cc1cc(Nc2ccc(NC(=O)c3ccc(Nc4ccnc5ccccc45)cc3)cc2)nc(N)n1
lowest phenotypically active concentration [1]: 9 µM
lowest phenotypically active concentration [3]: 1 µM
lowest phenotypically active concentration [4]: 3 µM
lowest phenotypically active concentration [5]: 3 µM
lowest phenotypically active concentration [6]: 3 µM
lowest phenotypically active concentration [7]: 1 µM
lowest phenotypically active concentration [8]: 3 µM
lowest phenotypically active concentration [9]: 3 µM

CCCS(=O)(=O)Nc1ccc(F)c(C(=O)c2c[nH]c3ncc(Cl)cc23)c1F
lowest phenotypically active concentration [1]: 1 µM
lowest phenotypically active concentration [2]: 1 µM
lowest phenotypically active concentration [3]: ≤ 0.3 µM
lowest phenotypically active concentration [4]: 1 µM
lowest phenotypically active concentration [5]: 9 µM
lowest phenotypically active concentration [7]: 9 µM

O=C(NOCC1CC1)c1ccc(F)c(F)c1Nc1ccc(I)cc1Cl
lowest phenotypically active concentration [1]: ≤ 0.3 µM
lowest phenotypically active concentration [2]: 1 µM
lowest phenotypically active concentration [3]: ≤ 0.3 µM
lowest phenotypically active concentration [4]: ≤ 0.3 µM
lowest phenotypically active concentration [5]: ≤ 0.3 µM

Cc1ccc(NC2=CC(=O)c3sc(C)nc3C2=O)cc1 [Ryuvidine]
lowest phenotypically active concentration [1]: 1 µM
lowest phenotypically active concentration [3]: 3 µM
lowest phenotypically active concentration [4]: 3 µM
lowest phenotypically active concentration [6]: 1 µM
lowest phenotypically active concentration [7]: 1 µM
lowest phenotypically active concentration [9]: 1 µM

CCCCOc1cc(C(=O)NCCN(CC)CC)c2ccccc2n1 [cinchocaine]
lowest phenotypically active concentration [1]: 9 µM
lowest phenotypically active concentration [4]: 9 µM
lowest phenotypically active concentration [6]: 9 µM

O[C@H](CNC[C@H](O)[C@@H]1CCc2cc(F)ccc2O1)[C@@H]1CCc2cc(F)ccc2O1 [nebivolol]
lowest phenotypically active concentration [4]: 9 µM
lowest phenotypically active concentration [5]: 3 µM
lowest phenotypically active concentration [6]: 3 µM
lowest phenotypically active concentration [7]: 9 µM
lowest phenotypically active concentration [8]: 9 µM
lowest phenotypically active concentration [9]: 3 µM

Clc1ccc2c(c1)C(N1CCNCC1)=Nc1ccccc1O2 [amoxapine]
lowest phenotypically active concentration [3]: 9 µM
lowest phenotypically active concentration [5]: 3 µM
lowest phenotypically active concentration [6]: 9 µM
lowest phenotypically active concentration [9]: 9 µM
